Here are results for 55 compounds from publication PMC4336329 (PLoS ONE, 2015).

Structures are written as SMILES. The campaign covered roughly 310,000 compounds. About 2,200 (0.71%) showed an effect of 50% or more. The effect is printed as a negative number. This excerpt belongs to a sample that is enriched for strong results.

For the test, the target named is human ether-à-go-go-related gene (hERG) potassium channel (human, UniProt Q12809). The test is described as follows: primary screen, population patch clamp on CHO cells stably expressing hERG; higher = less effect of the substance.
human ether-à-go-go-related gene (hERG) potassium channel, sequence (Q12809 whole entry, looked up): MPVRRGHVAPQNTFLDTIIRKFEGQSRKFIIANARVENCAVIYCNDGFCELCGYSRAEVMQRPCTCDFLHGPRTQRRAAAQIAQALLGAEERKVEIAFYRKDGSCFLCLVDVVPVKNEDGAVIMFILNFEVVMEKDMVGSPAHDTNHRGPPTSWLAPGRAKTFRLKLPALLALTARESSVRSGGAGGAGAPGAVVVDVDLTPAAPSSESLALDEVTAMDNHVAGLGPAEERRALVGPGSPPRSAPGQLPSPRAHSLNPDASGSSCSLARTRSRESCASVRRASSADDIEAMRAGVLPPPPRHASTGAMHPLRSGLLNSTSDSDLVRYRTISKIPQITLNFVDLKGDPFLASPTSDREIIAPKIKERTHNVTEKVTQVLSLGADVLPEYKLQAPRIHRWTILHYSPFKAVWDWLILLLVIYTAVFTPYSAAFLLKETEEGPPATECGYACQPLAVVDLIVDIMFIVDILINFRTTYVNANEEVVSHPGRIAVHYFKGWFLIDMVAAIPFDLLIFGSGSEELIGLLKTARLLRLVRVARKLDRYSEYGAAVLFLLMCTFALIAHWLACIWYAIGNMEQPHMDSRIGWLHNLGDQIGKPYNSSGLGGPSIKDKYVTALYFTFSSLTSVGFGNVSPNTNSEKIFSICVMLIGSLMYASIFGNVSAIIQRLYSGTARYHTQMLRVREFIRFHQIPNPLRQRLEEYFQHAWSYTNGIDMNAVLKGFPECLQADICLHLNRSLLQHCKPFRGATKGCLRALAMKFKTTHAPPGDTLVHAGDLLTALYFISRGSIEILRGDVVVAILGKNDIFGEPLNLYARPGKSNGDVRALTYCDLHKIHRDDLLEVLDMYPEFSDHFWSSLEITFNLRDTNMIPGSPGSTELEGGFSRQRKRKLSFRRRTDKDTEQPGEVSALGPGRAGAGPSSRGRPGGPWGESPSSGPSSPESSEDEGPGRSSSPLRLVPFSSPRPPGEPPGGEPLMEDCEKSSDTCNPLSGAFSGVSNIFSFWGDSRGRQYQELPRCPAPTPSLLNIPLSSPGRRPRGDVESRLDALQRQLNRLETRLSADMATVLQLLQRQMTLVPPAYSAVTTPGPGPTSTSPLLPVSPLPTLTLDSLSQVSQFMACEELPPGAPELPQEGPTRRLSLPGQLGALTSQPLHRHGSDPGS
As for `CN(CC1CCCN(CCc2ccc(Cl)cc2)C1)C(=O)c1ccco1` (stereo not shown), the “hERG current change (%, negative = inhibition) at 1uM” value was 11.1%.
Under `CC12CCC(C(=Nc3ccc(N=C4C(=O)C5(C)CCC4C5(C)C)cc3)C1=O)C2(C)C` stands 8.42%; under `Cc1ccccc1OCC(O)Cn1c(=N)n(CCN2CCOCC2)c2ccccc21.Cl` (stereo not shown), -25.3%.
The same measure for `CC(=O)N1CCc2cc(S(=O)(=O)CCC(=O)Nc3cc(C)cc(C)c3)ccc21`: 8.33%; for `O=C(CNCCCO)Nc1cc(C(F)(F)F)cc(NC(=O)CNCCCO)c1Cl`: 9.02%; for `O=C(NCCCn1cccn1)C1CCC(=O)N(Cc2ccccc2F)C1` (stereo not shown): 7.05%.
Under `CC(C)(C)c1cc(C(=O)NN)n(Cc2ccc(Cl)cc2Cl)n1` stands 16.3%; under `c1csc(CNc2nc3ccccc3n2CCN2CCOCC2)c1`, -9.4%.
As to `O=C(NC1CCN(Cc2ccc(F)cc2)CC1)c1ccccc1`, the “hERG current change (%, negative = inhibition) at 1uM” value was found to be -15.9%.
As for `CCCCC(=O)Nc1c(-c2ccc(OC)c(OC)c2)c(=O)c2ccccc2n1C`, the “hERG current change (%, negative = inhibition) at 1uM” value is on record as 10.7%.
The same measure for `CO/N=C/c1ccc(N2CCN(C(=O)c3ccc(Cl)cc3Cl)CC2)c([N+](=O)[O-])c1`: -18.5%; for `Cc1csc(NC(=O)CSc2nnc(-c3ccoc3C)n2Cc2ccco2)n1`: -78.4%; for `Cc1ccc(S(=O)(=O)N(C)Cc2ccc(-c3nnc4n3CCC4)cc2)cc1`: 0.889%.
Under `O=C(/C=C/c1ccc(F)cc1)N1CCCN(C(=O)/C=C/c2ccc(F)cc2)CC1` stands -84.7%; under `Nc1nc(CN2CCN(Cc3ccccc3)CC2)nc(Nc2ccc3c(c2)OCCO3)n1`, -52.3%.
The same measure for `COc1ccc(C(=O)NC2CC2)cc1OC1CCN(Cc2ccccc2F)CC1`: -64.5%; for `COc1ccc(N2CCc3c(C)nc4c(OC)cccc4c32)cc1`: -28.3%; for `O=C(Cc1ccc(Cl)cc1)NCC(=O)N1CCCCCC1`: 4.89%.
Turning to `O=C(CCN1C(=O)/C(=C/C=C/c2ccccc2)SC1=S)Nc1nccs1`, the “hERG current change (%, negative = inhibition) at 1uM” value is on record as -3%.
The same measure for `CCOC(=O)C1CCN(C(=O)c2cc3c(C)cc(C)cc3[nH]2)CC1`: 12%; for `COC(=O)c1ccccc1NC(=O)CN1CCN(C23CC4CC(CC(C4)C2)C3)CC1`: -75%.
The same measure for `O=[N+]([O-])c1ccc(-c2nc(Nc3ccc(O)cc3)c3ccccc3n2)cc1`: 13%; for `CCN1/C(=C/C=C/C=C/c2sc3ccccc3[n+]2CC)Sc2ccccc21.[I-]`: -37.5%.
Under `C/C(=N\O)c1ccc2c(c1)OCCO2` stands 12.6%; under `C[C@]12CCC3C(CCC4=C/C(=N/OCC(=O)NC(CCC(=O)O)C(=O)O)CC[C@@]43C)C1CCC2O` (stereo partly shown), 10.5%.
Consider `O=C(C1COc2ccccc2O1)N1CCN(c2ccc(F)cc2)CC1` (stereo not shown), for which the “hERG current change (%, negative = inhibition) at 1uM” value is recorded as -9.29%.
Under `FC(F)(F)c1ccc(-c2noc(CN3CCCN(C4CCCCC4)CC3)n2)cc1` stands -75.3%.
`CC(C)C(=O)Nc1ccc(C(=O)NNC(=O)NC2CCCCC2)cc1`: the “hERG current change (%, negative = inhibition) at 1uM” value was 21.9%.
Under `O=C(/C=C/c1ccccc1)NC1CC2CCCC(C1)N2Cc1ccccc1` (stereo not shown) stands -46.4%; under `CN(CC1CCCN(CCc2ccc(Cl)cc2)C1)C(=O)c1ccoc1` (stereo not shown), -85.3%.
As to `Cc1c(C(=O)N2CCN(C(=O)c3ccccc3)CC2)oc2ccc(F)cc12`, the “hERG current change (%, negative = inhibition) at 1uM” value was -5.86%.
In the case of `COc1ccc(CCC(C)N2CCC(CO)(Cc3ccccc3)CC2)cc1` (stereo not shown), the “hERG current change (%, negative = inhibition) at 1uM” value was -31.6%.
Consider `COc1ccc(NC(=O)Nc2cccc(OC)c2)cc1`, for which the “hERG current change (%, negative = inhibition) at 1uM” value is listed as -2.63%.
With `Cc1ccc(NC(=O)CN(c2ccc(Cl)cc2)S(=O)(=O)c2cc([N+](=O)[O-])ccc2Cl)cc1`, the “hERG current change (%, negative = inhibition) at 1uM” value was 7.07%.
In the case of `CC(C)(C)NCC(O)(c1ccc(Cl)cc1)c1ccc(Cl)cc1`, the “hERG current change (%, negative = inhibition) at 1uM” value is 13%.
Under `COc1ccc(C2=CSC3=NCCN23)cc1[N+](=O)[O-]` stands 2.48%; under `CCCN(CC1CC1)C(=O)CSc1nnc(-c2cc(-c3cccs3)nc3ccccc23)o1`, 6.71%.
In the case of `CCOc1ccc(N2CC(C(=O)N3CCc4ccccc4C3)CC2=O)cc1` (stereo not shown), the “hERG current change (%, negative = inhibition) at 1uM” value is -67.1%.
Consider `CC(C)C[C@H](NC(=O)c1nc[nH]c1C(=O)N[C@@H](CC(C)C)C(=O)OCc1ccccc1)C(=O)OCc1ccccc1`, for which the “hERG current change (%, negative = inhibition) at 1uM” value came out at 9.56%.
Under `CCN(CC)CCCN(C(=O)Cn1nnc(-c2ccc(OC)c(OC)c2)n1)C(C(=O)NC(C)(C)C)c1ccc(F)cc1` (stereo not shown) stands -25.2%; under `CSc1ccc(NC(=O)NCCCN2CCN(c3ccccc3F)CC2)cc1`, -12.8%.
`O=C(CCC(=O)c1cccs1)OCc1nc2ccccc2s1`: the “hERG current change (%, negative = inhibition) at 1uM” value is reported as 12.6%.
The same measure for `CCN(CC)CCN1C(=O)C(=O)/C(=C(/O)c2ccc(F)cc2)C1c1cccnc1` (stereo not shown): 14.9%; for `CC(C)CC(=O)C1CCCN(C(=O)c2ccc3oc(Cc4ccccc4)nc3c2)C1` (stereo not shown): 11.9%.
Under `COCC(=O)N1CCC(n2nccc2NC(=O)c2ccccc2OC)CC1` stands 14.1%; under `N#C/C(=C\c1c(Cl)cccc1Cl)c1nc2ccccc2o1`, 2.68%.
The same measure for `Cc1ccc(OCC(O)CN2CCN(CC(O)COc3ccc(C)cc3Cl)CC2)c(Cl)c1` (stereo not shown): -5.75%.
Turning to `COCCCNCCC(CCC(C)C)c1ccc2c(c1)OCO2.Cl` (stereo not shown), the “hERG current change (%, negative = inhibition) at 1uM” value is reported as -85.8%.
The same measure for `O=C(N/C(=C\c1ccco1)C(=O)N1CCOCC1)c1ccc([N+](=O)[O-])cc1`: -55.9%; for `CCOC(=O)C1(Cc2ccccc2)CCN(CC2CC=CCC2)CC1` (stereo not shown): -5.83%.
Take `O=C(COC(=O)c1cccs1)Nc1ccccc1Cl`: the “hERG current change (%, negative = inhibition) at 1uM” value was 14.6%.
For `Cc1c(CCOC(=O)CC23CC4CC(CC(C4)C2)C3)sc[n+]1CC(=O)c1ccccc1.[Br-]`, the “hERG current change (%, negative = inhibition) at 1uM” value is on record as -6.04%.
`CCOC(=O)Nc1c(C(=O)OC)[nH]c2cc(OC)ccc12`: the “hERG current change (%, negative = inhibition) at 1uM” value was determined as -3.1%.
Under `c1ccc(-n2nnnc2-n2ccnc2)cc1` stands 2.97%.
With `Cc1ccc(S(=O)(=O)c2ccc(Cl)cc2)cc1S(=O)(=O)N1CCOCC1`, the “hERG current change (%, negative = inhibition) at 1uM” value came out at 3.5%.
